Results on 35 compounds are retold here after PubChem BioAssay (Tox21).

Records with an inconclusive call do not appear. Calls of active or inactive are those of the source. Calls come from the whole dose curve; as a rule, active = well fitted activation curve with a large enough effect in the repeat runs; inconclusive = weak or mixed curves; inactive = flat fitted curve, though single readings scatter.
% is set by controls: 0 for no effect and ±100 for the full control effect.

A short description of this assay: A CellTox Green Cytotoxicity Assay to monitor cytotoxicity in HEK293 cells - 8 hour (AID 1224884). Note: nearly all actives have a fitted effect of over 35% in size. Particulars: CellTox Green fluorescence; series mostly up to 76.8 µM; cytotoxicity increase: at the top concentration. In a few lines: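 Real-time, in one plate: 600 HEK293 cells/well with dead-cell DNA dye, pinned compound after 5 h, 37 C incubation over 40 h; viable cells give no appreciable fluorescence.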
In the case of `CN1CCC(=C2c3ccccc3Sc3ccccc32)CC1`, the “cytotoxicity increase” value was 1.25% [at 35.3 µM] (inactive).

For the compound `C=C1[C@H]2CC[C@@H]3[C@H]2C(C)(C)CCC[C@]13C`, the “cytotoxicity increase” value was -1.25% (inactive). For `CN1C[C@H]2c3ccccc3Oc3ccc(Cl)cc3[C@@H]2C1` the value was 9.95% [at 35.3 µM] (inactive); for `O=CC1CC=CCC1` (stereo not given), 9.05% (inactive); for `CC(CSC(=O)c1ccccc1)C(=O)N1C[C@@H](Sc2ccccc2)C[C@H]1C(=O)O` (stereo not given in full), 0.0018% [at 15.8 µM] (inactive).

For `C=CCOc1ccccc1OCC(O)CNC(C)C` (stereo not given), the “cytotoxicity increase” value is -0.348% [at 35.3 µM] (inactive). The value for `C#CCN(C)CCCOc1ccc(Cl)cc1Cl` was -3.53% [at 35.3 µM] (inactive); that for `CCCCCCCCCCCc1ccccc1` was -1.01% (inactive); that for `C[C@@H]1C[C@H]2O[C@@]3(O[C@@H]2C(C)(C)O)[C@H](O)[C@@]2(C)[C@@H]4CC[C@H]5C(C)(C)[C@@H](O[C@@H]6OC[C@@H](O)[C@H](O)[C@H]6O)CC[C@@]56C[C@@]46CC[C@]2(C)[C@@H]13` was 1.06% [at 35.3 µM] (inactive). Consider `COCCCN1CCC(NC(=O)c2cc(Cl)c(N)c3c2OCC3)CC1`, for which the “cytotoxicity increase” value was -1.52% [at 35.3 µM] (inactive).

Take `CC(=O)[O][Al][O]C(C)=O`: the “cytotoxicity increase” value is 6.48% (inactive). The value for `c1ccc(CNCCNCc2ccccc2)cc1` was 1.87% [at 35.3 µM] (inactive); that for `CC1CCC(=O)C1=O` (stereo not given) was -6.89% (inactive); that for `O=S(c1cc(Cl)cc(Cl)c1O)c1cc(Cl)cc(Cl)c1O` was 8.24% [at 35.3 µM] (inactive). Regarding `O=C(O)C1(C(=O)Nc2ccc(Cl)cc2Cl)CC1`, the “cytotoxicity increase” value was -6.13% (inactive).

For the compound `CCC(CC)Nc1ccc(C)c(C)c1`, the “cytotoxicity increase” value is -11.5% (inactive). For `Nc1ccc([N+](=O)[O-])c(C(F)(F)F)c1`, the “cytotoxicity increase” value was -15.9% [at 35.3 µM] (inactive).

`CCOC(=O)C(=O)CCc1ccccc1`: the “cytotoxicity increase” value is -5.86% [at 35.3 µM] (inactive). On to `CC(C)(C)Cl`, for which the “cytotoxicity increase” value was 6.1% (inactive). The value for `O=C(O)C1(C(=O)O)CCC1.[NH2-].[NH2-].[Pt+2]` was -33.8% [at 35.3 µM] (inactive). For the compound `CCCCCCCCO[C@@H]1O[C@H](CO)[C@@H](O)[C@H](O)[C@H]1O`, the “cytotoxicity increase” value was -28% (inactive).

Take `Nc1ccccc1S(=O)(=O)c1ccccc1`: the “cytotoxicity increase” value is -0.41% (inactive). The value for `CCCCC(CC)COC(=O)CCCCCCCCC(=O)OCC(CC)CCCC` (stereo not given) was -15.6% (inactive); that for `Nc1ccc(S(=O)(=O)Nc2ccccc2)cc1` was 5.89% [at 35.3 µM] (inactive); that for `Cc1oc(-c2ccccc2)nc1CCOc1cccc2c1ccn2CCC(=O)O` was -0.0345% (inactive). For `O=C(NCCO[N+](=O)[O-])c1cccnc1` the value was -3.97% [at 35.3 µM] (inactive); for `CCCC(=O)Nc1ccc(O)c(C(C)=O)c1`, -3.02% [at 35.3 µM] (inactive). For `CCOc1ccc(N=Nc2ccc(/C=C/c3ccc(N=Nc4ccc(OCC)cc4)cc3S(=O)(=O)O)c(S(=O)(=O)O)c2)cc1` the value was -25.4% (inactive); for `O=[N+]([O-])c1cccc(S(=O)(=O)O)c1`, 6.9% (inactive); for `COc1ccc(C)cc1[N+](=O)[O-]`, -15.9% (inactive).

As to `CC(C)OC(=O)C(C)N(C(=O)c1ccccc1)c1ccc(F)c(Cl)c1` (stereo not given), the “cytotoxicity increase” value was 0.173% (inactive). The value for `O=C(O)c1ccco1` was -4.7% (inactive); that for `CN(C)CCN(Cc1ccsc1)c1ccccn1` was 1.81% [at 35.3 µM] (inactive).

On to `CCO[Si](CCCCl)(OCC)OCC`, for which the “cytotoxicity increase” value is 9.67% (inactive). The value for `O=C(O)C(S)C(S)C(=O)O` (stereo not given) was -15.4% [at 35.3 µM] (inactive).
